Test results published in PubChem BioAssay AID2289 (National Center for Advancing Translational Sciences (NCATS), 2010).
The whole screen tested about 340,000 compounds, of which about 3,300 (0.97%) were called active. Roughly 9% stayed inconclusive and do not appear here. Calls come from the whole dose curve; as a rule, active = well fitted inhibition curve with a large enough effect; inconclusive = small, poorly fitted or top-dose-only effect, or effect the other way; inactive = flat fitted curve, though single readings scatter. The list shows a part of the results.

Test: qHTS Assay for Modulators of miRNAs and/or Inhibitors of miR-21; note: nearly all actives have a fitted effect of over 55% in size
Conditions: HeLa miR-21-FLuc reporter, luciferase luminescence, 48 h; actives lower the signal
How it was run: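 HeLa miR-21-FLuc reporter line, endogenous miR-21; 2000 cells/well in DMEM/10% FBS; compound titration up to ~40uM final, 48 h, 37 degree Celsius; luciferase detection reagent, 15 min lysis, CCD luminescence.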
Potency is the fitted concentration of half-maximal effect.

Row | Structure (SMILES) | Potency
1 | CNC(=O)/C(C#N)=C/c1ccc(-c2ccc(Cl)cc2)o1 | 4.14 µM (active)
2 | O=C(Nc1ccc(Cl)cn1)c1ccc2c(Cl)c3c(nc2c1)CCC3 | 0.185 µM (active)
3 | Cc1ccc(/C=N/NC(=S)NC2CCCCC2)o1 | 5.21 µM (active)
4 | Fc1ccc(-n2c(-c3ccc4c(c3)OCO4)n[nH]c2=S)cc1Cl | 16.5 µM (active)
5 | COc1ccc(C(=O)/C=C/c2ccc(OC)cc2OC)c(O)c1 | 6.56 µM (active)
6 | O=C(O)c1ccc(N/N=C/c2cc3ccccc3nc2Cl)cc1 | 3.29 µM (active)
7 | Nc1c(C(=O)c2cccs2)sc2nsc(SCCN3CCCCC3)c12 | 4.14 µM (active)
8 | c1ccc2c(SCc3cn4ccccc4n3)nncc2c1 | 14.7 µM (active)
9 | CCOCCn1c(N2CCN(c3ccccc3)CC2)nc2c1c(=O)[nH]c(=O)n2C | 6.56 µM (active)
10 | Nc1nc2sc3c(c2c(=O)s1)CCCC3 | 16.5 µM (active)
11 | O=C(Nc1cccc2ccccc12)c1onc2c1CCCC2 | 5.85 µM (active)
12 | N/C(=N\NC(=O)Nc1ccc(Cl)cc1)c1ccccn1 | 3.29 µM (active)
13 | CCC(=O)Nc1ccc2oc(-c3cccnc3)nc2c1 | 8.26 µM (active)
14 | O=C1CCNc2ccc(-c3ccccc3)cc21 | 6.56 µM (active)
15 | Nc1ccc2oc(-c3ccccc3Cl)cc(=O)c2c1O | 6.56 µM (active)
16 | Cc1cccc(-n2ncc3c(N4CCC5(CC4)OCCO5)ncnc32)c1 | 1.85 µM (active)

Row | Structure (SMILES) | Potency
17 | c1ccc(CN2CCN(c3nc4ccccc4s3)CC2)cc1 | 1.31 µM (active)
18 | COc1ccccc1OCC(=O)Nc1ccc2c(c1)OCCO2 | 8.26 µM (active)
19 | CCCn1cnc2cc(NCc3ccc(Br)cc3)ccc21 | 7.36 µM (active)
20 | Cc1ccccc1Nc1c(-c2ccc(N3CCOCC3)cc2)nc2cnccn12 | 4.65 µM (active)
21 | Cc1c(-c2ccccc2)[nH]n2c(=O)c3c(nc12)CCCC3 | 2.93 µM (active)
22 | O=C(/C=C\c1ccc(-c2cccc([N+](=O)[O-])c2)o1)N1CCOCC1 | 9.27 µM (active)
23 | CN(C(=O)c1cc(-c2ccc3c(c2)OCO3)on1)c1ccccc1 | 2.61 µM (active)
24 | Cc1ccc(Cn2cnc3nc4c(cc3c2=O)CCCC4)cc1 | 8.26 µM (active)
25 | CSc1ccc(/C=N/Nc2cccc(C(=O)O)c2)cc1 | 0.147 µM (active)
26 | COCCCN(C(C)=O)c1nc(-c2ccccc2)cs1 | 6.56 µM (active)
27 | Cc1c(N=Nc2ccc(N(C)C)cc2)c(=O)n(-c2ccccc2)n1C | 5.21 µM (active)
28 | CC(=O)Nc1cc(C(=O)OCC(=O)c2ccc(C)cc2)ccc1C | 10.4 µM (active)
29 | Cc1cc(/C=C\c2ccccc2)nc2ccccc12 | 7.36 µM (active)
30 | CCc1nn2c(=O)cc(COC(=O)c3cccs3)nc2s1 | 9.27 µM (active)
31 | C=CCn1c(SCC(=O)Nc2ccc(-c3nc4ccc(C)cc4s3)cc2)nnc1-c1ccccc1 | 1.17 µM (active)
32 | O=C(c1ccccc1)c1c(O)nc(-c2ccccc2)n(-c2ccccc2)c1=O | 13.1 µM (active)
